Results taken from the supplement of paper PMC7411054.
Counter-ions that a name gives are not always drawn.

Columns and labels:
Conditions in all cases: treatment time: 24 h
A549-ACTB-RAB5A = experiment: phenotypically active (imaging signature differs from DMSO and reproducible) at any of 0.3-9 uM (binary (1 = active, 0 = inactive)); higher = active
Outline: (§1)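 Cells from fifteen gene-edited reporter lines (A549, HepG2 and WPMY1) were treated for 24 h at 0.3, 1, 3 or 9 µM and imaged live, four wells per condition. Features were normalised per well to solvent control wells. A condition deviated if ≥3 of 4 wells passed the 95th percentile of control Euclidean distances and was reproducible if its median replicate Pearson correlation beat the 95th percentile of non-replicates; phenotypic activity needed both.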

A549-CANX-COX4 = experiment: as above
Outline: as §1

A549-GM130-SQSTM1 = experiment: as above
Outline: as §1

A549-TP53BP1-CLTA = experiment: as above
Outline: as §1

A549-TUBA1B-RELA = experiment: as above
Outline: as §1

HepG2-ACTB-RAB5A = experiment: as above
Outline: as §1

HepG2-CANX-COX4 [1] = experiment: as above
Outline: as §1

HepG2-GM130-SQSTM1 = experiment: as above
Outline: as §1

HepG2-TP53BP1-CLTA = experiment: as above
Outline: as §1

HepG2-TUBA1B-RELA = experiment: as above
Outline: as §1

WPMY1-ACTB-RAB5A [2] = experiment: as above
Outline: as §1

WPMY1-CANX-COX4 = experiment: as above
Outline: as §1

WPMY1-GM130-SQSTM1 [3] = experiment: as above
Outline: as §1

WPMY1-TP53BP1-CLTA = experiment: as above
Outline: as §1

WPMY1-TUBA1B-RELA = experiment: as above
Outline: as §1

WPMY1-GM130-SQSTM1 [4] = experiment: lowest phenotypically active concentration; higher = less potent
Outline: as §1

HepG2-CANX-COX4 [5] = experiment: as above
Outline: as §1

WPMY1-ACTB-RAB5A [6] = experiment: as above
Outline: as §1

O=C(O)/C(Cc1ccccc1[N+](=O)[O-])=N\Nc1nc(-c2ccc(Cl)c(Cl)c2)cs1
inactive: phenotypically active (A549-ACTB-RAB5A) 0 | phenotypically active (A549-CANX-COX4) 0 | phenotypically active (A549-GM130-SQSTM1) 0 | phenotypically active (A549-TP53BP1-CLTA) 0 | phenotypically active (A549-TUBA1B-RELA) 0 | phenotypically active (HepG2-ACTB-RAB5A) 0 | phenotypically active (HepG2-CANX-COX4 [1]) 0 | phenotypically active (HepG2-GM130-SQSTM1) 0 | phenotypically active (HepG2-TP53BP1-CLTA) 0 | phenotypically active (HepG2-TUBA1B-RELA) 0 | phenotypically active (WPMY1-ACTB-RAB5A [2]) 0 | phenotypically active (WPMY1-CANX-COX4) 0 | phenotypically active (WPMY1-GM130-SQSTM1 [3]) 0 | phenotypically active (WPMY1-TUBA1B-RELA) 0
active: phenotypically active (WPMY1-TP53BP1-CLTA) 1

NC(=O)c1sc2c([N+](=O)[O-])cc(C(F)(F)F)cc2[n+]1[O-] [Cyclapolin 9]
active: phenotypically active (WPMY1-GM130-SQSTM1 [3]) 1 | phenotypically active (WPMY1-TUBA1B-RELA) 1
9 µM: lowest phenotypically active concentration (WPMY1-GM130-SQSTM1 [4])
inactive: phenotypically active (A549-ACTB-RAB5A) 0 | phenotypically active (A549-CANX-COX4) 0 | phenotypically active (A549-GM130-SQSTM1) 0 | phenotypically active (A549-TP53BP1-CLTA) 0 | phenotypically active (A549-TUBA1B-RELA) 0 | phenotypically active (HepG2-ACTB-RAB5A) 0 | phenotypically active (HepG2-CANX-COX4 [1]) 0 | phenotypically active (HepG2-GM130-SQSTM1) 0 | phenotypically active (HepG2-TP53BP1-CLTA) 0 | phenotypically active (HepG2-TUBA1B-RELA) 0 | phenotypically active (WPMY1-ACTB-RAB5A [2]) 0 | phenotypically active (WPMY1-CANX-COX4) 0 | phenotypically active (WPMY1-TP53BP1-CLTA) 0

N#Cc1c(O)c2c(-c3ccc(-c4ccccc4O)cc3)csc2[nH]c1=O
inactive: phenotypically active (A549-CANX-COX4) 0 | phenotypically active (A549-TP53BP1-CLTA) 0 | phenotypically active (HepG2-ACTB-RAB5A) 0 | phenotypically active (HepG2-CANX-COX4 [1]) 0 | phenotypically active (HepG2-GM130-SQSTM1) 0 | phenotypically active (HepG2-TP53BP1-CLTA) 0 | phenotypically active (HepG2-TUBA1B-RELA) 0 | phenotypically active (WPMY1-ACTB-RAB5A [2]) 0 | phenotypically active (WPMY1-CANX-COX4) 0 | phenotypically active (WPMY1-GM130-SQSTM1 [3]) 0 | phenotypically active (WPMY1-TP53BP1-CLTA) 0 | phenotypically active (WPMY1-TUBA1B-RELA) 0

C[C@H](CS)C(=O)N1CCC[C@H]1C(=O)O [captopril]
inactive: phenotypically active (A549-ACTB-RAB5A) 0 | phenotypically active (A549-CANX-COX4) 0 | phenotypically active (A549-GM130-SQSTM1) 0 | phenotypically active (A549-TUBA1B-RELA) 0 | phenotypically active (HepG2-ACTB-RAB5A) 0 | phenotypically active (HepG2-CANX-COX4 [1]) 0 | phenotypically active (HepG2-GM130-SQSTM1) 0 | phenotypically active (HepG2-TUBA1B-RELA) 0 | phenotypically active (WPMY1-ACTB-RAB5A [2]) 0 | phenotypically active (WPMY1-CANX-COX4) 0 | phenotypically active (WPMY1-GM130-SQSTM1 [3]) 0 | phenotypically active (WPMY1-TUBA1B-RELA) 0

CCCc1nc2c(C)cc(-c3nc4ccccc4n3C)cc2n1Cc1ccc(-c2ccccc2C(=O)O)cc1 [telmisartan]
inactive: phenotypically active (A549-CANX-COX4) 0 | phenotypically active (A549-TP53BP1-CLTA) 0 | phenotypically active (HepG2-ACTB-RAB5A) 0 | phenotypically active (HepG2-CANX-COX4 [1]) 0 | phenotypically active (HepG2-GM130-SQSTM1) 0 | phenotypically active (HepG2-TP53BP1-CLTA) 0 | phenotypically active (HepG2-TUBA1B-RELA) 0 | phenotypically active (WPMY1-ACTB-RAB5A [2]) 0 | phenotypically active (WPMY1-CANX-COX4) 0 | phenotypically active (WPMY1-GM130-SQSTM1 [3]) 0 | phenotypically active (WPMY1-TP53BP1-CLTA) 0 | phenotypically active (WPMY1-TUBA1B-RELA) 0

C[C@@H](Oc1cc(-c2cnn(C3CCNCC3)c2)cnc1N)c1c(Cl)ccc(F)c1Cl [Crizotinib]
active: phenotypically active (A549-CANX-COX4) 1 | phenotypically active (A549-GM130-SQSTM1) 1 | phenotypically active (A549-TP53BP1-CLTA) 1 | phenotypically active (HepG2-ACTB-RAB5A) 1 | phenotypically active (HepG2-CANX-COX4 [1]) 1 | phenotypically active (HepG2-TP53BP1-CLTA) 1 | phenotypically active (HepG2-TUBA1B-RELA) 1 | phenotypically active (WPMY1-ACTB-RAB5A [2]) 1 | phenotypically active (WPMY1-CANX-COX4) 1 | phenotypically active (WPMY1-GM130-SQSTM1 [3]) 1 | phenotypically active (WPMY1-TP53BP1-CLTA) 1 | phenotypically active (WPMY1-TUBA1B-RELA) 1

Cc1ccc(C(=O)c2ccc(CC(=O)O)n2C)cc1 [tolmetin]
inactive: phenotypically active (A549-CANX-COX4) 0 | phenotypically active (A549-TP53BP1-CLTA) 0 | phenotypically active (HepG2-ACTB-RAB5A) 0 | phenotypically active (HepG2-CANX-COX4 [1]) 0 | phenotypically active (HepG2-GM130-SQSTM1) 0 | phenotypically active (HepG2-TP53BP1-CLTA) 0 | phenotypically active (HepG2-TUBA1B-RELA) 0 | phenotypically active (WPMY1-ACTB-RAB5A [2]) 0 | phenotypically active (WPMY1-CANX-COX4) 0 | phenotypically active (WPMY1-GM130-SQSTM1 [3]) 0 | phenotypically active (WPMY1-TP53BP1-CLTA) 0 | phenotypically active (WPMY1-TUBA1B-RELA) 0

C#C[C@]1(OC(C)=O)CC[C@H]2[C@@H]3CCC4=C[C@@H](OC(C)=O)CC[C@@H]4[C@H]3CC[C@@]21C [ethynodiol diacetate]
inactive: phenotypically active (A549-CANX-COX4) 0 | phenotypically active (A549-TP53BP1-CLTA) 0 | phenotypically active (HepG2-ACTB-RAB5A) 0 | phenotypically active (HepG2-CANX-COX4 [1]) 0 | phenotypically active (HepG2-GM130-SQSTM1) 0 | phenotypically active (HepG2-TP53BP1-CLTA) 0 | phenotypically active (HepG2-TUBA1B-RELA) 0 | phenotypically active (WPMY1-ACTB-RAB5A [2]) 0 | phenotypically active (WPMY1-CANX-COX4) 0 | phenotypically active (WPMY1-GM130-SQSTM1 [3]) 0 | phenotypically active (WPMY1-TP53BP1-CLTA) 0 | phenotypically active (WPMY1-TUBA1B-RELA) 0

CC(C)C(=O)Nc1ncc(-c2cc(C(F)F)nn2-c2c(Cl)cccc2Cl)s1
inactive: phenotypically active (A549-CANX-COX4) 0 | phenotypically active (A549-GM130-SQSTM1) 0 | phenotypically active (A549-TUBA1B-RELA) 0 | phenotypically active (HepG2-GM130-SQSTM1) 0 | phenotypically active (HepG2-TUBA1B-RELA) 0
9 µM: lowest phenotypically active concentration (HepG2-CANX-COX4 [5]) | lowest phenotypically active concentration (WPMY1-ACTB-RAB5A [6]) | lowest phenotypically active concentration (WPMY1-GM130-SQSTM1 [4])
active: phenotypically active (A549-ACTB-RAB5A) 1 | phenotypically active (HepG2-ACTB-RAB5A) 1 | phenotypically active (HepG2-CANX-COX4 [1]) 1 | phenotypically active (WPMY1-ACTB-RAB5A [2]) 1 | phenotypically active (WPMY1-CANX-COX4) 1 | phenotypically active (WPMY1-GM130-SQSTM1 [3]) 1 | phenotypically active (WPMY1-TUBA1B-RELA) 1

C=C[C@H]1CN2CC[C@H]1C[C@H]2[C@H](O)c1ccnc2ccc(OC)cc12 [Quinine dihydrochloride]
inactive: phenotypically active (A549-CANX-COX4) 0 | phenotypically active (A549-TUBA1B-RELA) 0 | phenotypically active (HepG2-ACTB-RAB5A) 0 | phenotypically active (HepG2-CANX-COX4 [1]) 0 | phenotypically active (HepG2-GM130-SQSTM1) 0 | phenotypically active (HepG2-TUBA1B-RELA) 0 | phenotypically active (WPMY1-ACTB-RAB5A [2]) 0 | phenotypically active (WPMY1-CANX-COX4) 0 | phenotypically active (WPMY1-GM130-SQSTM1 [3]) 0 | phenotypically active (WPMY1-TUBA1B-RELA) 0
active: phenotypically active (A549-ACTB-RAB5A) 1 | phenotypically active (A549-GM130-SQSTM1) 1

Clc1ccc2nsnc2c1NC1=NCCN1 [tizanidine]
inactive: phenotypically active (A549-CANX-COX4) 0 | phenotypically active (A549-TP53BP1-CLTA) 0 | phenotypically active (HepG2-ACTB-RAB5A) 0 | phenotypically active (HepG2-CANX-COX4 [1]) 0 | phenotypically active (HepG2-GM130-SQSTM1) 0 | phenotypically active (HepG2-TP53BP1-CLTA) 0 | phenotypically active (HepG2-TUBA1B-RELA) 0 | phenotypically active (WPMY1-ACTB-RAB5A [2]) 0 | phenotypically active (WPMY1-CANX-COX4) 0 | phenotypically active (WPMY1-GM130-SQSTM1 [3]) 0 | phenotypically active (WPMY1-TP53BP1-CLTA) 0 | phenotypically active (WPMY1-TUBA1B-RELA) 0

CS(=O)(=O)c1ccc(-c2nnc(/C=C/c3nnc(-c4ccc(C#N)cc4)o3)n2-c2ccccc2Cl)nc1
active: phenotypically active (WPMY1-TP53BP1-CLTA) 1
inactive: phenotypically active (A549-ACTB-RAB5A) 0 | phenotypically active (A549-CANX-COX4) 0 | phenotypically active (A549-GM130-SQSTM1) 0 | phenotypically active (A549-TP53BP1-CLTA) 0 | phenotypically active (A549-TUBA1B-RELA) 0 | phenotypically active (HepG2-ACTB-RAB5A) 0 | phenotypically active (HepG2-CANX-COX4 [1]) 0 | phenotypically active (HepG2-GM130-SQSTM1) 0 | phenotypically active (HepG2-TP53BP1-CLTA) 0 | phenotypically active (HepG2-TUBA1B-RELA) 0 | phenotypically active (WPMY1-ACTB-RAB5A [2]) 0 | phenotypically active (WPMY1-CANX-COX4) 0 | phenotypically active (WPMY1-GM130-SQSTM1 [3]) 0 | phenotypically active (WPMY1-TUBA1B-RELA) 0

Cc1cnc(NC(=O)C2=C(O)c3ccccc3S(=O)(=O)N2C)s1 [meloxicam]
inactive: phenotypically active (A549-ACTB-RAB5A) 0 | phenotypically active (A549-CANX-COX4) 0 | phenotypically active (A549-GM130-SQSTM1) 0 | phenotypically active (A549-TUBA1B-RELA) 0 | phenotypically active (HepG2-ACTB-RAB5A) 0 | phenotypically active (HepG2-CANX-COX4 [1]) 0 | phenotypically active (HepG2-GM130-SQSTM1) 0 | phenotypically active (HepG2-TUBA1B-RELA) 0 | phenotypically active (WPMY1-ACTB-RAB5A [2]) 0 | phenotypically active (WPMY1-CANX-COX4) 0 | phenotypically active (WPMY1-GM130-SQSTM1 [3]) 0 | phenotypically active (WPMY1-TUBA1B-RELA) 0

CC(CCc1ccccc1)NCC(O)c1ccc(O)c(C(N)=O)c1 (stereo unspecified) [labetalol]
inactive: phenotypically active (A549-CANX-COX4) 0 | phenotypically active (A549-TP53BP1-CLTA) 0 | phenotypically active (HepG2-ACTB-RAB5A) 0 | phenotypically active (HepG2-CANX-COX4 [1]) 0 | phenotypically active (HepG2-GM130-SQSTM1) 0 | phenotypically active (HepG2-TP53BP1-CLTA) 0 | phenotypically active (HepG2-TUBA1B-RELA) 0 | phenotypically active (WPMY1-ACTB-RAB5A [2]) 0 | phenotypically active (WPMY1-CANX-COX4) 0 | phenotypically active (WPMY1-GM130-SQSTM1 [3]) 0 | phenotypically active (WPMY1-TP53BP1-CLTA) 0 | phenotypically active (WPMY1-TUBA1B-RELA) 0
